We go through six compounds from PubChem BioAssay (EPA / NIEHS).

Where “and” joins values, the source holds several entries; their conditions need not be identical. Equal entries are not always repeated. The source holds several records for some structures; these can differ, active in one and inactive in another. Calls of active or inactive are those of the source. Rule for the calls: active = hit-call score of the fitted dose curve at least 0.9, where 1 is the maximum; inactive = score below 0.9.

Read-out in assay [1]: serum amyloid A (SAA), SAA1 (gene 6288)
Description: BSK_CASM3C_SAA: BioMAP Diversity Plus: CASM3C Assay for serum amyloid A (SAA) Biomarker Activity (AID 2283049).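 Note: SAA protein level quantified by ELISA.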 The conditions noted are these: primary human coronary artery smooth muscle cells; actives raise or lower the signal.

A short description of assay [2]: BSK_CASM3C_SRB: Viability Assessment in the BioMAP Diversity Plus: CASM3C Assay (AID 2283050). The conditions noted are these: primary human coronary artery smooth muscle cells.
Read-out in assay [3]: Thrombomodulin, THBD (gene 7056)
In words: BSK_CASM3C_Thrombomodulin: BioMAP Diversity Plus: CASM3C Assay for Thrombomodulin Biomarker Activity (AID 2283051).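 Note: thrombomodulin protein level measured by ELISA 24 h after dosing.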 The conditions noted are these: primary human coronary artery smooth muscle cells; actives raise or lower the signal.

Read-out in assay [4]: Tissue Factor, F3 (gene 2152)
In words: BSK_CASM3C_TissueFactor: BioMAP Diversity Plus: CASM3C Assay for Tissue Factor Biomarker Activity (AID 2283052).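 Note: cell surface tissue factor protein level read by ELISA.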 As to conditions: primary human coronary artery smooth muscle cells; actives raise or lower the signal.

Read-out in assay [5]: Interferon-gamma inducible Protein 10 (IP10), CXCL10 (gene 3627)
Description: BSK_hDFCGF_IP10: BioMAP Diversity Plus: hDFCGF Assay for Interferon-gamma inducible Protein 10 (IP10) Biomarker Activity (AID 2283053). The conditions noted are these: primary human foreskin fibroblasts; actives raise or lower the signal. The essentials: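 Primary human foreskin fibroblasts exposed to chemicals for 24 h. IP-10 measured by ELISA; changes fitted bidirectionally against DMSO baseline.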

Read-out in assay [6]: Urokinase-type plasminogen activator receptor (uPAR), PLAUR (gene 5329)
Description: BSK_CASM3C_uPAR: BioMAP Diversity Plus: CASM3C Assay for Urokinase-type plasminogen activator receptor (uPAR) Biomarker Activity (AID 2283054).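 Note: cell-surface uPAR protein level quantified by ELISA.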 As to conditions: primary human coronary artery smooth muscle cells; actives raise or lower the signal.

Read-out in assay [7]: Vascular cell adhesion molecule 1 (VCAM1), VCAM1 (gene 7412)
In words: BSK_CASM3C_VCAM1: BioMAP Diversity Plus: CASM3C Assay for Vascular cell adhesion molecule 1 (VCAM1) Biomarker Activity (AID 2283055).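 Note: VCAM-1 protein level quantified by ELISA on the cells.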 As to conditions: primary human coronary artery smooth muscle cells; actives raise or lower the signal.

Read-out in assay [8]: Collagen III, COL3A1 (gene 1281)
In words: BSK_hDFCGF_CollagenIII: BioMAP Diversity Plus: hDFCGF Assay for Collagen III Biomarker Activity (AID 2283056). As to conditions: primary human foreskin fibroblasts; actives raise or lower the signal. In outline: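 Response relative to DMSO, fitted in both directions, reflects ELISA-measured collagen III in human primary skin fibroblasts 24 h after compound addition.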

Read-out in assay [9]: Epidermal growth factor receptor (EGFR), EGFR (gene 1956)
In words: BSK_hDFCGF_EGFR: BioMAP Diversity Plus: hDFCGF Assay for Epidermal growth factor receptor (EGFR) Biomarker Activity (AID 2283057). The conditions noted are these: primary human foreskin fibroblasts; actives raise or lower the signal. The essentials:
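Primary human foreskin fibroblasts (hDFCGF system), sampled 24 h after dosing; EGFR quantified by ELISA. Bidirectional fit relative to DMSO baseline; SRB total-protein staining in parallel cultures for cytotoxicity.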

Read-out in assay [10]: Interleukin-8 (IL8), CXCL8 (gene 3576)
Description: BSK_hDFCGF_IL8: BioMAP Diversity Plus: hDFCGF Assay for Interleukin-8 (IL8) Biomarker Activity (AID 2283058). As to conditions: primary human foreskin fibroblasts; actives raise or lower the signal. The essentials:
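Fibroblast monolayers (human foreskin, hDFCGF) received test chemical for 24 h before ELISA detection of IL-8; either increases or decreases relative to DMSO count as activity.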

A short description of assay [11]: BSK_hDFCGF_Proliferation: Cell Proliferation Assessment in the BioMAP Diversity Plus: hDFCGF Assay (AID 2283059).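 Note: curves fitted for both rise and fall of signal versus DMSO baseline.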 The conditions noted are these: primary human foreskin fibroblasts. The essentials:
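This proliferation readout used SRB total-protein staining of human foreskin fibroblasts […], normalized to DMSO with bidirectional curve fitting.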

Read-out in assay [12]: Macrophage colony-stimulating factor (MCSF), CSF1 (gene 1435)
Description: BSK_hDFCGF_MCSF: BioMAP Diversity Plus: hDFCGF Assay for Macrophage colony-stimulating factor (MCSF) Biomarker Activity (AID 2283060). As to conditions: primary human foreskin fibroblasts; actives raise or lower the signal. The essentials: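 fibroblasts (human foreskin, primary), 24 h post-dose; M-CSF by ELISA; bidirectional fit, DMSO = baseline.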

Assay [13] can be described thus: BSK_hDFCGF_SRB: Viability Assessment in the BioMAP Diversity Plus: hDFCGF Assay (AID 2283061).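 Note: cells exposed to compound for 24 h before the read.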 As to conditions: primary human foreskin fibroblasts. In outline:
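SRB-based viability read on primary human skin fibroblasts at 24 h: TCA fixation, 0.1% dye, 560 nm. Gain or loss of signal is fitted against the DMSO negative control.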

Read-out in assay [14]: TIMP metallopeptidase inhibitor 1 (TIMP1), TIMP1 (gene 7076)
Description: BSK_hDFCGF_TIMP1: BioMAP Diversity Plus: hDFCGF Assay for TIMP metallopeptidase inhibitor 1 (TIMP1) Biomarker Activity (AID 2283062). As to conditions: primary human foreskin fibroblasts; actives raise or lower the signal. The essentials: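 Bidirectional curve fitting against DMSO baseline yielded this endpoint, based on ELISA detection of TIMP-1 in primary human foreskin fibroblasts exposed to compound for 24 h.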

Read-out in assay [15]: Monokine induced gamma interferon (MIG), CXCL9 (gene 4283)
Description: BSK_hDFCGF_MIG: BioMAP Diversity Plus: hDFCGF Assay for Monokine induced gamma interferon (MIG) Biomarker Activity (AID 2283063). As to conditions: primary human foreskin fibroblasts; actives raise or lower the signal. The essentials:
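Endpoint derived by bidirectional fitting relative to DMSO; MIG quantified via ELISA in primary human foreskin fibroblasts harvested 24 h after dosing.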

Read-out in assay [16]: Matrix Metallopeptidase 1 (MMP1), MMP1 (gene 4312)
Description: BSK_hDFCGF_MMP1: BioMAP Diversity Plus: hDFCGF Assay for Matrix Metallopeptidase 1 (MMP1) Biomarker Activity (AID 2283064). As to conditions: primary human foreskin fibroblasts; actives raise or lower the signal. In outline:
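Primary human foreskin fibroblasts exposed to chemicals for 24 h; MMP1 measured by ELISA. Cytotoxicity tracked by SRB staining in parallel cultures; bidirectional fit relative to DMSO.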

Read-out in assay [17]: Vascular cell adhesion molecule 1 (VCAM1), VCAM1 (gene 7412)
In words: BSK_hDFCGF_VCAM1: BioMAP Diversity Plus: hDFCGF Assay for Vascular cell adhesion molecule 1 (VCAM1) Biomarker Activity (AID 2283065).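 For AC50: VCAM-1 protein level quantified by ELISA after 24 h chemical exposure.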 The conditions noted are these: primary human foreskin fibroblasts; actives raise or lower the signal. The essentials:
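Measured after 24 h chemical treatment of primary human skin fibroblasts, VCAM-1 was detected by ELISA and concentration-response analysed in both directions versus DMSO vehicle.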

Read-out in assay [18]: Plasminogen activator inhibitor-1 (PAI1), SERPINE1 (gene 5054)
In words: BSK_hDFCGF_PAI1: BioMAP Diversity Plus: hDFCGF Assay for Plasminogen activator inhibitor-1 (PAI1) Biomarker Activity (AID 2283066). The conditions noted are these: primary human foreskin fibroblasts; actives raise or lower the signal. In outline:
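Human foreskin fibroblast primary cells, 24 h chemical exposure; PAI-1 measured by ELISA. Bidirectional fitting relative to DMSO; parallel cultures stained with SRB for total protein to flag overt cytotoxicity.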

Read-out in assay [19]: Intercellular Adhesion Molecule 1 (ICAM1), ICAM1 (gene 3383)
In words: BSK_KF3CT_ICAM1: BioMAP Diversity Plus: KF3CT Assay for Intercellular Adhesion Molecule 1 (ICAM1) Biomarker Activity (AID 2283067). The conditions noted are these: primary human keratinocytes with fibroblasts; actives raise or lower the signal. In outline: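 Bidirectional curve fitting against a DMSO baseline was applied to ICAM-1 ELISA signal from primary human skin co-cultures harvested 24 h after treatment, with SRB staining of parallel wells for overt cytotoxicity.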

Read-out in assay [20]: Interferon-gamma inducible Protein 10 (IP10), CXCL10 (gene 3627)
Description: BSK_KF3CT_IP10: BioMAP Diversity Plus: KF3CT Assay for Interferon-gamma inducible Protein 10 (IP10) Biomarker Activity (AID 2283068). As to conditions: primary human keratinocytes with fibroblasts; actives raise or lower the signal. In outline:
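Signal is secreted/surface IP-10 by ELISA in a human primary skin co-culture of keratinocytes and foreskin fibroblasts, taken 24 h post-dosing; DMSO served as negative control.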

On to `COc1cc(-c2ccc(N)c(OC)c2)ccc1N`, for which the outcome in assay [1], in assay [2], in [3], in assay [4], in [5] and in [6] was inactive. Further, the result in assay [7], in assay [8], in assay [9], in assay [10], in [12] and in assay [13] was inactive. The outcome in assay [14], in assay [15], in [16], in assay [17], in assay [18] and in assay [19] was inactive. Also, the outcome in assay [20] was inactive. In addition, the half-maximal activity concentration (AC50) was 13.2 µM (active) and 4.28 µM (active) in assay [11]; 9.49 µM (active) in assay [12]; 20 µM (active) in assay [16]; 19.2 µM (active) in assay [17].
`CC(C)c1ccc(CO)cc1`: the result in [1], in assay [2], in assay [3], in assay [4], in assay [5] and in assay [6] was inactive. Also, the result in [7], in assay [8], in assay [9], in assay [10], in [11] and in assay [12] was inactive. The outcome in assay [13], in assay [14], in assay [15], in assay [16], in [17] and in assay [18] was inactive. Also, the result in assay [19] and in assay [20] was inactive.
As to `O=C(Nc1ccc2[nH]ccc2c1)c1cc2cc(F)ccc2n1Cc1cccc(F)c1`, the AC50 in [1] was 36.7 µM (active); in assay [2], 28.1 µM (active); in [3], 33 µM (active); in assay [4], 20 µM (active); in assay [5], 3.33 µM (active); in assay [6] it was 14.6 µM (active). Besides, the AC50 in [7] is 29.2 µM (active); in assay [8] it was 1.93 µM (active); in assay [10] it was 5.96 µM (active); in assay [11], 2.53 µM (active); in [12], 3.18 µM (active); in assay [13] it was 3.36 µM (active). The AC50 is 3.93 µM (active) in assay [14]; 4.77 µM (active) in assay [15]; 3.37 µM (active) in assay [16]; 2.65 µM (active) in assay [17]; 2.69 µM (active) in [18]; 8.14 µM (active) in [19]. Further, the AC50 in assay [20] was 7.21 µM (active). Moreover, the outcome in assay [9] was inactive.
Turning to `CCCCCCCCC(=O)NCc1ccc(O)c(OC)c1`, the result in assay [1], in assay [2], in assay [3], in assay [4], in assay [5] and in [7] was inactive. Besides, the result in [9], in assay [10], in [12], in assay [13], in assay [14] and in [15] was inactive. Also, the result in [16], in assay [17], in [19] and in assay [20] was inactive. The half-maximal activity concentration (AC50) is 20 µM (active) in assay [6], 25.6 µM (active) in assay [8] and 0.155 µM (active) in assay [18].
For `Cn1sc(Cl)cc1=O`, the outcome in assay [1], in [2], in assay [3], in [4], in assay [6] and in assay [20] was inactive. For the same compound, the AC50 in assay [5] is 28.2 µM (active); in assay [7], 20 µM (active); in [8], 33.6 µM (active); in assay [9], 33.6 µM (active); in [10] it was 37.9 µM (active); in assay [11], 1.77 µM (active). Further, the half-maximal activity concentration (AC50) is 25.6 µM (active) in [12]; 30.5 µM (active) in assay [13]; 29.8 µM (active) in assay [14]; 27.9 µM (active) in assay [15]; 32.8 µM (active) in assay [16]; 23.4 µM (active) in [17]. Besides, the AC50 in assay [18] was 35.2 µM (active); in assay [19], 20 µM (active).
Take `CCC(C)(C)c1ccc(O)c(C(C)(C)CC)c1`: the concentration at half-maximal activity (AC50) is 30 µM (active) in assay [1]; 13 µM (active) in assay [2]; 33.8 µM (active) in assay [3]; 11.4 µM (active) in [4]; 6.49 µM (active) in [5]; 31.4 µM (active) in [6]. Also, the AC50 is 12.2 µM (active) in assay [7]; 7.28 µM (active) in assay [8]; 10.4 µM (active) in assay [10]; 9.6 µM (active) in [11]; 8.2 µM (active) in [12]; 11.3 µM (active) in assay [13]. In addition, the AC50 in [14] was 8.53 µM (active); in assay [15], 8.09 µM (active); in assay [16] it was 10.7 µM (active); in assay [17], 9.33 µM (active); in assay [18], 7.87 µM (active); in assay [19], 11.7 µM (active). In [20], the AC50 was 9.69 µM (active). Further, the outcome in [9] was inactive.

A word on the AC50: it is the midpoint of the concentration-response curve, whichever way the signal moves.
